Paper PMC7862700, “An all-to-all approach to the identification of sequence-specific readers for epigenetic DNA modifications on cytosine”

Legend:
Experiment in all cases: DAPPL (digital affinity profiling via proximity ligation, sequencing); 10 mM Tris-HCl pH 7.5, 50 mM NaCl, 1 mM DTT, 4% glycerol, room temperature, 30 min; GST-TFs on glutathione beads, 16-mer random dsDNA library, 0.1% formaldehyde crosslink after washing; high values mean tight binding
[1] = molecular target: T1, FLI1 (Homo sapiens, UniProt Q01543 1-452); conditions: protein: recombinant; tags: N-terminal GST; dsDNA, one strand shown
T1 sequence: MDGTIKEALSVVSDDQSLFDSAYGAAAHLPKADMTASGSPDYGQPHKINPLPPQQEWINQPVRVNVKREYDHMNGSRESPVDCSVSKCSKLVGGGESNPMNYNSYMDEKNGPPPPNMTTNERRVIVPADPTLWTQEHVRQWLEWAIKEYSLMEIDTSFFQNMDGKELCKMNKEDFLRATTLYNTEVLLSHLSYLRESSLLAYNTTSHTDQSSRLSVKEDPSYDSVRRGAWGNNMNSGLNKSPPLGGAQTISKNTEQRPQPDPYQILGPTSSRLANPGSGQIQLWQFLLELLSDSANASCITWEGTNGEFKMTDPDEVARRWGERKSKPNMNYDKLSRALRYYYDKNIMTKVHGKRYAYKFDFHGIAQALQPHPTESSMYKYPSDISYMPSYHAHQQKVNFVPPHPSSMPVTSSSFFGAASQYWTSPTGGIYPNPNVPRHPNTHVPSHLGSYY
How it was run: (§1)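 GST fusions of human transcription factors were expressed in yeast and captured with glutathione beads. Once given DNA barcodes and pooled alongside a tag-only sample, they were incubated for 30 min at room temperature with 200 nmole of a random double-stranded 16-mer DNA library in Tris/NaCl/DTT/glycerol buffer, then washed, crosslinked (0.1% formaldehyde), proximity-ligated, PCR-amplified and sequenced on an Illumina NextSeq500. The binding signal of each hexamer is its read frequency for a factor divided by its frequency for the tag-only sample.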

[2] = molecular target: T2, ELK1 (Homo sapiens, UniProt P19419 1-428); conditions: protein: recombinant; tags: N-terminal GST; dsDNA, one strand shown
T2 sequence: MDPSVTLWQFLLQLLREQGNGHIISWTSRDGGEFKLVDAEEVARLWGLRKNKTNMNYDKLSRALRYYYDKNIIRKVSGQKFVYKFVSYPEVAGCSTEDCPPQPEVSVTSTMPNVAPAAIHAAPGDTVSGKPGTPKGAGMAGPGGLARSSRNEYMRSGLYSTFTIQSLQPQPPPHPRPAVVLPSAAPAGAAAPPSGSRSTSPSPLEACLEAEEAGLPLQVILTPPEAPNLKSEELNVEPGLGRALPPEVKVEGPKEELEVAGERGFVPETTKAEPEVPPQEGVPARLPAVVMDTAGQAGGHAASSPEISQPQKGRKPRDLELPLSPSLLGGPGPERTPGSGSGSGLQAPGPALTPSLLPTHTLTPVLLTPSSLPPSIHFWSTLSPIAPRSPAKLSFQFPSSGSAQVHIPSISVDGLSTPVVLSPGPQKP
How it was run: as §1

[3] = molecular target: T3, GABPA (Homo sapiens, UniProt Q06546 1-454); conditions: protein: recombinant; tags: N-terminal GST; dsDNA, one strand shown
T3 sequence: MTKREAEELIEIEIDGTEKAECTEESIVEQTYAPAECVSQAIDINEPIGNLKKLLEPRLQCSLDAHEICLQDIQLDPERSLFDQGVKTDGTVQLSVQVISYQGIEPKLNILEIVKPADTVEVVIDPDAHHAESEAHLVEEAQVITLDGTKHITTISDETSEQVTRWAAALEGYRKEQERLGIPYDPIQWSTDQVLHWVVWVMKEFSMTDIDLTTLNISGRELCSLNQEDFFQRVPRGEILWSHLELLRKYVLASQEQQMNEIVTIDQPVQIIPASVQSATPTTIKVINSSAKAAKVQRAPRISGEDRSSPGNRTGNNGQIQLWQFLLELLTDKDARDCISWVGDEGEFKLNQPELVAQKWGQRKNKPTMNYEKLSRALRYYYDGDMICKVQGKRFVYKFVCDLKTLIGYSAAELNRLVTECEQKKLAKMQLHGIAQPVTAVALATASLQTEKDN
How it was run: as §1

[4] = molecular target: T4, ERG (Homo sapiens, UniProt P11308 1-479); conditions: protein: recombinant; tags: N-terminal GST; dsDNA, one strand shown
T4 sequence: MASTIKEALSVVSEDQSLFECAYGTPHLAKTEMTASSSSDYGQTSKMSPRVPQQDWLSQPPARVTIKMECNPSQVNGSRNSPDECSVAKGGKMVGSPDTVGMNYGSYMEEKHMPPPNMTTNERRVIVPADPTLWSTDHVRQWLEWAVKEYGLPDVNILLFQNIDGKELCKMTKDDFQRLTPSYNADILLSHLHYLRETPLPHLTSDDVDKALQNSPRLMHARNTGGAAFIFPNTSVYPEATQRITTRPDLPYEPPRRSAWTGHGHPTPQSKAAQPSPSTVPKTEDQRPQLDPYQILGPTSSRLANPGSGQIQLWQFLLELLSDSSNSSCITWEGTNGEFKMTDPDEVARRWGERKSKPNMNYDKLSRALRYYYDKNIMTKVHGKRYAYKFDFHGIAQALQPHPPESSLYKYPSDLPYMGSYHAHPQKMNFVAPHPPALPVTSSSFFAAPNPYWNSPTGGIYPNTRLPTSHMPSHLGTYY
How it was run: as §1

[5] = molecular target: ELF1 (Homo sapiens, UniProt P32519 1-619); conditions: protein: recombinant; tags: N-terminal GST; dsDNA, one strand shown
Sequence of ELF1 (P32519 whole entry): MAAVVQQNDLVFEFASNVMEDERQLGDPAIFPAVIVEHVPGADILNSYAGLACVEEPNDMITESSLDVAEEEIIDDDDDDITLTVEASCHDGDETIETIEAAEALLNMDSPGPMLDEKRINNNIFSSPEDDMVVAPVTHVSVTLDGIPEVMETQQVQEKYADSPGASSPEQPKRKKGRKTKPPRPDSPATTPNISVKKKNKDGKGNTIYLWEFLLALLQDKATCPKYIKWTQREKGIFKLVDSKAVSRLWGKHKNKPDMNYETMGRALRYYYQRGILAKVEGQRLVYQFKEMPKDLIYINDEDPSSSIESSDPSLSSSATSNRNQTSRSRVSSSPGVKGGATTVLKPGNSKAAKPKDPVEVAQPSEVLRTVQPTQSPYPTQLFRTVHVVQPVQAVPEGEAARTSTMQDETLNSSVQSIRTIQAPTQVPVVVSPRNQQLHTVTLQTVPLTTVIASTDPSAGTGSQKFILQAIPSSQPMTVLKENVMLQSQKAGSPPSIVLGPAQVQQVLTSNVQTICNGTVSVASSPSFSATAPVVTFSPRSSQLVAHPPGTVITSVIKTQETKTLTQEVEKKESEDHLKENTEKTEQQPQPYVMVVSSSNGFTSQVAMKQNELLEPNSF
How it was run: as §1

[6] = molecular target: T5, EHF (Homo sapiens, UniProt Q9NZC4 1-300); conditions: protein: recombinant; tags: N-terminal GST; dsDNA, one strand shown
T5 sequence: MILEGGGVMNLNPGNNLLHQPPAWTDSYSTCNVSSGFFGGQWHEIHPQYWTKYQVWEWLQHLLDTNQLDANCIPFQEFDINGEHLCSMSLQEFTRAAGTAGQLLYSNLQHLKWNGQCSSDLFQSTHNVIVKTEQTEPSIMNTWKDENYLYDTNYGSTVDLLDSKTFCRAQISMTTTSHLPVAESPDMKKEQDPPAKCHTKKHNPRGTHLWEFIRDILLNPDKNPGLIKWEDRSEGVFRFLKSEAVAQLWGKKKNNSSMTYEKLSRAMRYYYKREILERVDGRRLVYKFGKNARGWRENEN
How it was run: as §1

[7] = molecular target: SPI1 (Homo sapiens, UniProt P17947 1-270); conditions: protein: recombinant; tags: N-terminal GST; dsDNA, one strand shown
How it was run: as §1

[8] = molecular target: SPIB (Homo sapiens, UniProt Q01892 1-262); conditions: protein: recombinant; tags: N-terminal GST; dsDNA, one strand shown
Sequence of SPIB (Q01892 whole entry): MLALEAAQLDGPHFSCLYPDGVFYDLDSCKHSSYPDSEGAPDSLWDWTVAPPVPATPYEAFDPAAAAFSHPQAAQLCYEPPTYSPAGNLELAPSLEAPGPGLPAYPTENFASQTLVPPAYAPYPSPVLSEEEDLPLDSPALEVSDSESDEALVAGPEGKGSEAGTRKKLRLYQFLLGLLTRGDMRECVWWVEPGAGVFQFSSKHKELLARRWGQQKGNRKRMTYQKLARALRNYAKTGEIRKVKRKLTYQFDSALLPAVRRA
How it was run: as §1

[9] = molecular target: T6, ELK3 (Homo sapiens, UniProt P41970 1-407); conditions: protein: recombinant; tags: N-terminal GST; dsDNA, one strand shown
T6 sequence: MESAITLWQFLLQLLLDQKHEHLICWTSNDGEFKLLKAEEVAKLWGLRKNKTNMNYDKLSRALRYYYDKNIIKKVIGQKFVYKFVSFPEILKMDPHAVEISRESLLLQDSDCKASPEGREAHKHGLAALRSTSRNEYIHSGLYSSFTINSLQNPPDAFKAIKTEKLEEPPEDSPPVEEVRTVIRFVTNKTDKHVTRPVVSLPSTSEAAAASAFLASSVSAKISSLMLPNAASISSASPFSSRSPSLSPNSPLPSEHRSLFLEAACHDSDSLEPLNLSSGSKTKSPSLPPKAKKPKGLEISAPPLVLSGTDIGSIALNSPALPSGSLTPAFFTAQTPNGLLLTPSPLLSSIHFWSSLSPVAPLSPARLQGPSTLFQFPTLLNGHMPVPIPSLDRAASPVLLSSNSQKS
How it was run: as §1

[10] = molecular target: T7, FEV (Homo sapiens, UniProt Q99581 1-238); conditions: protein: recombinant; tags: N-terminal GST; dsDNA, one strand shown
T7 sequence: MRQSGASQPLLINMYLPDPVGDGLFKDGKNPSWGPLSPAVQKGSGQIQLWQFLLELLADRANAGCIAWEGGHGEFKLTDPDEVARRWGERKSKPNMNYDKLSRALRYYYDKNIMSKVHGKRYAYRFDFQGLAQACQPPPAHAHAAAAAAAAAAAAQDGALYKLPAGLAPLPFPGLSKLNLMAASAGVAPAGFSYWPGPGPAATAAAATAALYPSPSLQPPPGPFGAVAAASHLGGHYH
How it was run: as §1

[11] = molecular target: ETV5 (Homo sapiens, UniProt P41161 1-510); conditions: protein: recombinant; tags: N-terminal GST; dsDNA, one strand shown
Sequence of ETV5 (P41161 whole entry): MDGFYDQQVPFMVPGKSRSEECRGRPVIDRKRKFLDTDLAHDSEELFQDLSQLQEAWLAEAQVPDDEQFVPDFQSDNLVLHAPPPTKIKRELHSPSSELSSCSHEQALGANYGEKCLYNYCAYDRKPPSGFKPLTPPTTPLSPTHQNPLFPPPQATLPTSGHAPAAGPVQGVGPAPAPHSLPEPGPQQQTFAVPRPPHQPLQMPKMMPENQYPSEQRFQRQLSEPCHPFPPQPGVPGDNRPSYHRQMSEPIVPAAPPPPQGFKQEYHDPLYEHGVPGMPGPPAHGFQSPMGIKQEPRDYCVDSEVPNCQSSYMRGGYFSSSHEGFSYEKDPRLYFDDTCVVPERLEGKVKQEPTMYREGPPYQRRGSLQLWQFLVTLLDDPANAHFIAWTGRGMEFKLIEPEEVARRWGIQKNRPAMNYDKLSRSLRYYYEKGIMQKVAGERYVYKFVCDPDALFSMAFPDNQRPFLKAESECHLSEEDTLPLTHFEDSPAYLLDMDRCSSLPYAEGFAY
How it was run: as §1

[12] = molecular target: HSF1 (Homo sapiens, UniProt Q00613 1-529); conditions: protein: recombinant; tags: N-terminal GST; chain copies: 3; dsDNA, one strand shown
Sequence of HSF1 (Q00613 whole entry): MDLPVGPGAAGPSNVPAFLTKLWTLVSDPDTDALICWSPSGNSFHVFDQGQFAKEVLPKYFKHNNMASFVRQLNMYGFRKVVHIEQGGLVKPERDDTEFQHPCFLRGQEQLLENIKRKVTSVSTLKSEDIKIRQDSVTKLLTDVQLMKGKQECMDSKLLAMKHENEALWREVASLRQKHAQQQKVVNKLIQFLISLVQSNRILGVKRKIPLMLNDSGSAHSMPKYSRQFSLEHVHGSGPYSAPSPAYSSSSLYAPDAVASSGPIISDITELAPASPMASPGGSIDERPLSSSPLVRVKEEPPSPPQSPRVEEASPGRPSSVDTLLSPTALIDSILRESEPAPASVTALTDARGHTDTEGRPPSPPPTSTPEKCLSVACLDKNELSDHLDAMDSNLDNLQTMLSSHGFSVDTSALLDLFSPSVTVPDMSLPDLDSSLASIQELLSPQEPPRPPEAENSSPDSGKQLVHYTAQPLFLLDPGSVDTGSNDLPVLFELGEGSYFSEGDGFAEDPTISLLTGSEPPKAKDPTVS
How it was run: as §1

[13] = molecular target: T8, SPIC (Homo sapiens, UniProt Q8N5J4 1-248); conditions: protein: recombinant; tags: N-terminal GST; dsDNA, one strand shown
T8 sequence: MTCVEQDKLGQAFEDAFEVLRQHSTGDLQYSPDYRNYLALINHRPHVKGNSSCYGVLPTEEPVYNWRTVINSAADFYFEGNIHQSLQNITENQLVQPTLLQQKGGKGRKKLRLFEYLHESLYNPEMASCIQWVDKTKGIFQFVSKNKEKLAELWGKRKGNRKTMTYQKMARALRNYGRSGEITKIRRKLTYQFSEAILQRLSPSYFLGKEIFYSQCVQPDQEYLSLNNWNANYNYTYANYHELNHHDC
How it was run: as §1

[14] = molecular target: ELF4 (Homo sapiens, UniProt Q99607 1-663); conditions: protein: recombinant; tags: N-terminal GST; dsDNA, one strand shown
Sequence of ELF4 (Q99607 whole entry): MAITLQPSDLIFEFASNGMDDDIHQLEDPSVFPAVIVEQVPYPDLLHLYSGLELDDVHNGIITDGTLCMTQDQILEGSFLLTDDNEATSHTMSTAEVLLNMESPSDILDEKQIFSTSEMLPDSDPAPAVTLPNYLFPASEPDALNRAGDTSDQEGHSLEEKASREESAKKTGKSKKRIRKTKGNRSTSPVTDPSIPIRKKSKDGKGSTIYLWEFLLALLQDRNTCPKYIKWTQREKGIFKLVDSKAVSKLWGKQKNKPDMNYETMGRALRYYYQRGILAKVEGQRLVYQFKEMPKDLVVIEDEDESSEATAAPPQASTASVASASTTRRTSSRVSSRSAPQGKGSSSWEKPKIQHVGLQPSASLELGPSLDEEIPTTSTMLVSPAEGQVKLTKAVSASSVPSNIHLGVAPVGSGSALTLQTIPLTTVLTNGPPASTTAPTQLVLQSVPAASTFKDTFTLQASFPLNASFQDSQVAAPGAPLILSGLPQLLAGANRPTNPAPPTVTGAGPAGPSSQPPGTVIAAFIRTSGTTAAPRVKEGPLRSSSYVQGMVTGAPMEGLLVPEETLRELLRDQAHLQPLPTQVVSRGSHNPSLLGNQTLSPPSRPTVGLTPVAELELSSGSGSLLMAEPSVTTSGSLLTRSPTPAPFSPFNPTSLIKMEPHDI
How it was run: as §1

[15] = molecular target: T9, ELK4 (Homo sapiens, UniProt P28324-2 1-405); conditions: protein: recombinant; tags: N-terminal GST; dsDNA, one strand shown
T9 sequence: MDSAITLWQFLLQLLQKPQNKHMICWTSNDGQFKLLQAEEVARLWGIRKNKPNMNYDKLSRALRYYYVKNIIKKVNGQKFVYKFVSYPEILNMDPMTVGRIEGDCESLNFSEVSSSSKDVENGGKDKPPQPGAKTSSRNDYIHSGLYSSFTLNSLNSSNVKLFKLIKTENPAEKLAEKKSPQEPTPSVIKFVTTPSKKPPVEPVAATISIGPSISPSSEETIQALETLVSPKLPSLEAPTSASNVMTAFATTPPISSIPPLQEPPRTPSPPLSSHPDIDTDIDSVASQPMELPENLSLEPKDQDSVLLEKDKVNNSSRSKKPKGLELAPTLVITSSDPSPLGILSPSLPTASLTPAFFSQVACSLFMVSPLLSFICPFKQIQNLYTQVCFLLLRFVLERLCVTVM
How it was run: as §1

[16] = molecular target: T10, ETV2 (Homo sapiens, UniProt O00321 1-342); conditions: protein: recombinant; tags: N-terminal GST; dsDNA, one strand shown
T10 sequence: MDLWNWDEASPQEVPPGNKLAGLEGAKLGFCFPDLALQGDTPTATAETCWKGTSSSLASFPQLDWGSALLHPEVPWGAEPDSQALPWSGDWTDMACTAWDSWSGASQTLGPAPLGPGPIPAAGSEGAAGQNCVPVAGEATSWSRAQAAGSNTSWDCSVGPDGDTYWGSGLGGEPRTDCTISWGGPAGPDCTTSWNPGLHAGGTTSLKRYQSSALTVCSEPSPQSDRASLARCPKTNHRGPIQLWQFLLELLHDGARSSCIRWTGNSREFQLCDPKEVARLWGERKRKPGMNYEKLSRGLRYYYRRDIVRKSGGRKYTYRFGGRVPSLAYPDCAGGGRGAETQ
How it was run: as §1

[17] = molecular target: T11, ELF3 (Homo sapiens, UniProt P78545 1-371); conditions: protein: recombinant; tags: N-terminal GST; dsDNA, one strand shown
T11 sequence: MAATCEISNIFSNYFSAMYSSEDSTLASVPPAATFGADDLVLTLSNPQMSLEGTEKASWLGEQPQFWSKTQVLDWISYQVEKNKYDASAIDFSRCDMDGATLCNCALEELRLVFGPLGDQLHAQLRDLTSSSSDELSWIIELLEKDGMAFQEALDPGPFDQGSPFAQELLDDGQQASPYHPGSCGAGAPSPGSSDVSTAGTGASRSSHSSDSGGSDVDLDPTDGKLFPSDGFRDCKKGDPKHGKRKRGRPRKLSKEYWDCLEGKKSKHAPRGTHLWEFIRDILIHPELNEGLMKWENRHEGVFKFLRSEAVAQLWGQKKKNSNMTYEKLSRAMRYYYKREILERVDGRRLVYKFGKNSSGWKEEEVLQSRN
How it was run: as §1

[18] = molecular target: CRX (Homo sapiens, UniProt O43186 1-299); conditions: protein: recombinant; tags: N-terminal GST; dsDNA, one strand shown
Sequence of CRX (O43186 whole entry): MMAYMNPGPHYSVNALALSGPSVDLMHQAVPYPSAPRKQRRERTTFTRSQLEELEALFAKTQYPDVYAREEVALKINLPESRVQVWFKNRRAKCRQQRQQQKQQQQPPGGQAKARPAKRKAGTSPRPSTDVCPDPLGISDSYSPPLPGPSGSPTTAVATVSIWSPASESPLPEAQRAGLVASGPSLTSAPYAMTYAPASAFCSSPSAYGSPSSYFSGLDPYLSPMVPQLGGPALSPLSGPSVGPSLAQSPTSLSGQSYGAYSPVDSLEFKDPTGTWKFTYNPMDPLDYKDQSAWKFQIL
How it was run: as §1

[19] = molecular target: ETV1 (Homo sapiens, UniProt P50549 1-477); conditions: protein: recombinant; tags: N-terminal GST; dsDNA, one strand shown
Sequence of ETV1 (P50549 whole entry): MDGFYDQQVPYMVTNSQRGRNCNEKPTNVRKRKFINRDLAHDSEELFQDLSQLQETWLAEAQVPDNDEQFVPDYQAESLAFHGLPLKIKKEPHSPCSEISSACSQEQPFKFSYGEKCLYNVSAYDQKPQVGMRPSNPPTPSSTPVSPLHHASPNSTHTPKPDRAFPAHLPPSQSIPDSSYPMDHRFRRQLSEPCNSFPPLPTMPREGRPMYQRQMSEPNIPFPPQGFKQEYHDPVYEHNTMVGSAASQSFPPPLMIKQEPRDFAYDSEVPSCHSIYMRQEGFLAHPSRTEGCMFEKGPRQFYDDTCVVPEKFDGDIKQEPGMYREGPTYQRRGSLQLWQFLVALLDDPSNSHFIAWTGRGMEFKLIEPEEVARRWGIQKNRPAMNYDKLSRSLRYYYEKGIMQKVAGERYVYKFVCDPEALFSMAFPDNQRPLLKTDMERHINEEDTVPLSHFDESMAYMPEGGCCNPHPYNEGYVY
How it was run: as §1

## TACGCC
[1]
  binding signal: 1.39 fold enrichment (6-mer frequency, TF over GST control)
[2]
  binding signal: 1.22 fold enrichment (6-mer frequency, TF over GST control)
[3]
  binding signal: 1.3 fold enrichment (6-mer frequency, TF over GST control)
[4]
  binding signal: 1.16 fold enrichment (6-mer frequency, TF over GST control)
[5]
  binding signal: 1.28 fold enrichment (6-mer frequency, TF over GST control)
[6]
  binding signal: 1.18 fold enrichment (6-mer frequency, TF over GST control)
[7]
  binding signal: 1.18 fold enrichment (6-mer frequency, TF over GST control)
[8]
  binding signal: 1.18 fold enrichment (6-mer frequency, TF over GST control)
[9]
  binding signal: 1.23 fold enrichment (6-mer frequency, TF over GST control)
[10]
  binding signal: 1.25 fold enrichment (6-mer frequency, TF over GST control)
[11]
  binding signal: 1.26 fold enrichment (6-mer frequency, TF over GST control)
[12]
  binding signal: 1.17 fold enrichment (6-mer frequency, TF over GST control)
[13]
  binding signal: 1.32 fold enrichment (6-mer frequency, TF over GST control)
[14]
  binding signal: 1.29 fold enrichment (6-mer frequency, TF over GST control)
[15]
  binding signal: 1.24 fold enrichment (6-mer frequency, TF over GST control)
[16]
  binding signal: 1.02 fold enrichment (6-mer frequency, TF over GST control)
[17]
  binding signal: 1.14 fold enrichment (6-mer frequency, TF over GST control)
[18]
  binding signal: 1.2 fold enrichment (6-mer frequency, TF over GST control)
[19]
  binding signal: 1.22 fold enrichment (6-mer frequency, TF over GST control)
